Screens from PubChem.
PNC assembly inh: perinucleolar compartment assembly inhibition; PC3M PTB-GFP, PNC prevalence imaging, 16 h; stronger effect = lower value; actives 3.1% (n = 140,000); activity change (PNC), negative = inhibition, % at 10 µM; AID 2417;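 active means readout at or below -70, meaning at least 70% loss of cells showing the perinucleolar compartment, a nuclear body marking cancer cells; inconclusive means readout between -30 and a set limit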;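 further: plate controls were DMSO wells for no effect and camptothecin positive control wells for full effect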
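Compounds are pinned in duplicate onto adhered PC3M cells stably expressing GFP-tagged PTB and incubated 16 h at 37 C. Cells are then fixed, nuclei stained with Hoechst, and PNC-positive cells counted.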
ALDH1A1 block: ALDH1A1 (human) enzyme inhibition. AID 1030. Potency, µM (series often up to 75.3 µM), for the others: at the highest dose activity, negative = inhibition, hits mostly inhibitors. Purified ALDH1A1, NADH fluorescence, propionaldehyde substrate. actives 7.3% (n = 220,000). P00352;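 further: potency means the concentration at half of the fitted maximal effect; plate controls were no enzyme wells and a reference inhibitor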
Target sequence (P00352 whole entry, looked up): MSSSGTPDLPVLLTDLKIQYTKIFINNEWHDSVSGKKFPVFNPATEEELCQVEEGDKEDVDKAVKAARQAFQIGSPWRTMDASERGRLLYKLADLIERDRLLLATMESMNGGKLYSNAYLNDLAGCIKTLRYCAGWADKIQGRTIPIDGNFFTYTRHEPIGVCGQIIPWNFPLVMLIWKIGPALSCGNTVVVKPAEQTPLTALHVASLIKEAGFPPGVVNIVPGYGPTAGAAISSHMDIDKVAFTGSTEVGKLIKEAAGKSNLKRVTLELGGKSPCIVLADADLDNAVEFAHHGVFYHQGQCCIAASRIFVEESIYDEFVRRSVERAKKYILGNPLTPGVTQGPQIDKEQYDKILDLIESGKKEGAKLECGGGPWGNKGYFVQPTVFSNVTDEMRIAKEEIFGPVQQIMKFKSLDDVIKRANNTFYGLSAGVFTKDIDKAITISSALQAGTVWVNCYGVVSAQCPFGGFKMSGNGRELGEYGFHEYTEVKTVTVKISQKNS
HPGD block: inhibitors of human 15-hydroxyprostaglandin dehydrogenase (HPGD); P15428; purified HPGD, NADH fluorescence kinetic, PGE2 substrate; actives 4.3% (n = 150,000); Potency, µM, without a hit: at the top dose activity change, negative = inhibition, most hits filed as inhibitors; further: potency means the concentration at half of the fitted maximal effect
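20 nM HPGD preincubated 15 min at room temperature with compound in 50 mM Tris-HCl pH 8, 0.01% Tween 20. Started with 1 mM NAD+ and 30 uM prostaglandin E2; NADH fluorescence (360/450 nm) read 5 times over 30-s intervals, last minus first.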
IMPase inh: IMPase inhibition in cells | AID 901 | 120,000 tested, under 10 active | inhibition (IP1 accumulation), % at 46.1 µM | CHO-M1 cells, IP1 accumulation, HTRF TR-FRET ratio; active means well fitted curve in the direction sought with a large enough effect in the signal ratio, not every such curve was filed as active; inconclusive means small, poorly fitted or top-dose-only effect, or a change in a side signal; inactive means no such curve, though single readings can be large or run the other way; the % refers to the signal ratio;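 further: cells stimulated with carbachol in lithium chloride buffer; plate controls were DMSO basal wells for no effect and reference inhibitor wells for full effect; higher means more IMPase inhibition seen as more IP1 and lower FRET ratio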
Target sequence (P97697 whole entry, looked up): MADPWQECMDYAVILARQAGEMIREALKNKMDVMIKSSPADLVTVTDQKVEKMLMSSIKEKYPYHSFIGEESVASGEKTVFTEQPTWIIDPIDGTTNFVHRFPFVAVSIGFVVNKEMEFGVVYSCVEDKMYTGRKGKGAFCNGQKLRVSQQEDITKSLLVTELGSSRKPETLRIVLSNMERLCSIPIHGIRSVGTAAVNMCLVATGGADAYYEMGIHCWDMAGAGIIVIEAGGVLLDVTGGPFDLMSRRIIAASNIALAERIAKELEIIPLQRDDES
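The IP-One HTRF competitive assay in carbachol-stimulated CHO-M1 cells quantifies cellular IP1. Compounds spanned up to 46 uM final, and activity is expressed as AC50 from concentration-response fits of the ratio and donor data.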
IMPase Li cell: cell-permeable IMPase inhibitors with lithium potentiation; CHO-M1 cells, IP1 TR-FRET (IP-One), carbachol + lithium; Potency, µM (titrated, usually from 59.4 µM), for inactives: at the highest dose activity, negative = IMPase inhibition, actives largely listed as inhibitors; actives 0.35% (n = 210,000); AID 1457; active means well fitted inhibition curve with a large enough effect; inconclusive means small, poorly fitted or top-dose-only effect; inactive means no such curve, though single readings can be large or run the other way;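 further: IP1 builds up when IMPase is blocked and the TR-FRET signal falls; potency means the concentration at half of the fitted maximal effect; plate controls were basal vehicle for no effect and high inhibitor control for full effect; nearly all actives have a fitted effect of over 50% in size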
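CHO cells stably expressing M1 receptor (2000/well) were cultured 16–30 h, then exposed to compounds with a small lithium addition for 30 min at 37C. IP1 was measured by TR-FRET competition; AC50 from Hill fits.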
* hit, by the source's call; ? = inconclusive; nt = no result shown; ! = a repeat was not active; [ ] = dose if it differs, or a comment. Most compounds without a hit are left out; they make up all but 11% or so of the library. Unless noted, the call rests on the fitted dose curve; in most records, active means well fitted inhibition curve with a large enough effect (not every such curve was filed as active); inconclusive means small, poorly fitted or top-dose-only effect, or another doubt; inactive means no such curve, though single readings can be large or run the other way. Unless noted, on the % scale 0 is the no-effect control and ±100 the full control effect.

SMILES	PNC assembly inh	ALDH1A1 block	HPGD block	IMPase inh	IMPase Li cell
CCCn1c(-c2ccc(F)cc2)nc2c(N3CCN(C)CC3)nc(C)nc21	nt	?	-24.8%	nt	-1.4%
CCC1=C2CC[C@H]3C(=O)N(CC)C(=O)[C@H]3[C@H]2[C@@]2(C)C(=NCC(=O)OC)OC(=O)N2C1=O	nt	8.4%	-2.4%	nt	-0.6%
O=[N+]([O-])c1cc(CN2CCCC2)ccc1Sc1ccc(Cl)cc1	nt	0.6%	nt	nt	14.7%
CCCC(=O)Nc1cccc(-c2nc3cc(C)c(C)cc3o2)c1C	nt	nt	nt	-5.1	nt
Cc1cccc2c1Oc1ccccc1[C@@H]2NC(=O)c1ccc([N+](=O)[O-])cc1	nt	5.5%[13.5 µM]	-4.1%	nt	3.9%
O=C1OCC(c2ccccc2)=C1c1ccc(S(=O)(=O)N2CCOCC2)s1	23.3	20µM*	?	2.1	-6.0%[38.3 µM]
Cc1ccc(Cl)cc1	nt	9.6%	-3.9%	nt	-11.0%
CCOC(=O)N1CCN(C(=O)CSc2ccccc2)CC1	3.8	?	10µM*	5.4	-4.6%[38.3 µM]
COc1ccc(-n2c3c(cc(C(=O)NNc4ccccc4C)c2=O)C(=O)CC(C)(C)C3)cc1	nt	20µM*	nt	nt	-3.5%
C[C@@H](C(=O)NCc1ccccn1)[C@H]1C[C@]1(C)[C@H](NC(=O)OCc1ccccc1)c1ccccc1	?	31.6µM*!	-26.1%	nt	1.5%
O=C1CCCc2c1cc(C(=O)Nc1ccc(Br)cn1)c(=O)n2-c1ccccc1	-7.7	?	35.5µM*	3.7	19.7%[38.3 µM]
CCN(Cc1ccncc1)S(=O)(=O)c1ccc(C(C)=O)cc1	-3.3	7.94µM*	-28.8%	10.7	13.0%[38.3 µM]
CCOC(=O)c1[nH]cnc1C(=O)Nc1ccccc1OC	nt	-9.3%	nt	nt	4.1%
CC(=O)c1ccc(NC(=O)C2CCC(CNS(=O)(=O)c3cccs3)CC2)cc1 (configuration not stated)	nt	nt	nt	0.6	nt
COc1ccc(CC(=O)Nc2ccc(-c3nnc(-c4ccccc4)o3)cc2)cc1OC	-1.7	3.55µM*	?	-3.9	12.6µM*
O=C(c1ccncc1)N1CCC[C@@]2(CCN(Cc3ccccc3)C2)C1	nt	4.1%	-4.5%	nt	-8.5%
CCCN1C(=O)/C(=C/c2cc(C)n(C)c2C)SC1=Nc1ccc(OCC)cc1	-26.4	3.16µM*	-10.9%	7.2	10.6%[38.3 µM]
CCN1C(=O)/C(=C/c2cc(C)n(C)c2C)SC1=Nc1ccc(OC)cc1	?	1.26µM*	-14.2%	8.5	64.2%[38.3 µM]
COc1ccc(/C=C2\SC(N3CCc4ccccc4C3)=NC2=O)cc1	?	?	?	nt	13.4%
CC(=O)Nc1ccc(SCC(=O)Nc2cc(C)on2)cc1	nt	22.4µM*	nt	nt	17.9%
N=C(N)CCNC(=O)[C@@H]1CCC(N)=N1	nt	12.9%[13.5 µM]	-6.8%	nt	-2.4%
Cn1cccc1/C=N/NC(=O)c1sc2ccccc2c1Cl	22.0	?	-10.0%	5.6	-13.6%[38.3 µM]
Fc1ccc(Nc2nc(Oc3ccc4c(c3)OCO4)nc(N3CCOCC3)n2)c(F)c1	-95.2*	11.9%	-3.9%	5.0	0.2%[38.3 µM]
Fc1ccc(COc2ccccc2CNCc2ccncc2)cc1	?	?	-3.4%	nt	2.6%
COc1ccc(Cl)cc1NC(=O)Cn1c(=O)n2nc(C)nc2c2ccccc21	?	7.94µM*	-20.9%	-2.4	18.4%[38.3 µM]
SMILES	PNC assembly inh	ALDH1A1 block	HPGD block	IMPase inh	IMPase Li cell
CC(=O)CC1(O)C(=O)N(Cc2ccccc2)c2ccccc21 (configuration not stated)	58.7	?	-4.3%	5.3	4.1%[38.3 µM]
Cc1ccc(S(=O)(=O)/N=C2/NC(=O)/C(=C/c3ccccc3)S2)cc1	nt	?	nt	nt	10.7%
Clc1ccc(SCCCCN2CCOCC2)cc1	6.9	-1.2%	-2.7%	nt	2.2%
C[C@H](CO)NC(=O)[C@H](C)[C@H]1C[C@]1(C)[C@H](NC(=O)OCc1ccccc1)c1ccccc1	-4.5	22.4µM*	-2.0%	nt	-6.0%
CC(C)(C)c1nnc(NC(=S)Nc2ccccc2)s1	nt	25.1µM*	nt	nt	0.8%
O=C(O)c1cc(-c2ccc3c(c2)OCO3)nc2ccc(Br)cc12	nt	2.6%	nt	nt	11.2µM*
Cc1ccsc1/C=N/n1c(COc2ccccc2)n[nH]c1=S	-16.6	20µM*	14.1µM*	-3.1	-0.3%
CC(Sc1nc(-c2ccc(F)cc2)cs1)C(=O)Nc1ccc(Cl)cn1 (configuration not stated)	-100.0*	0.7%	-18.1%	nt	13.2%
O=C(NCc1cccnc1)c1ccccc1-c1nc(-c2ccccc2)no1	nt	20µM*	nt	nt	8.3%
C=CC(=O)NC(C)C	nt	2.2%	-0.9%	nt	-28.1%
COCCn1c(SCC(=O)N2CCCc3ccccc32)nc2cccnc21	?	3.16µM*	-9.9%	8.2	32.8%[38.3 µM]
Cc1cc(C(=O)OCC(=O)Nc2ccc(F)cc2)c(C)o1	17.2	7.4%	-7.9%	19.5	23.8%[38.3 µM]
O=C1C[C@@H](O)[C@@H](O)[C@H]2[C@@H]3C(=O)N(Cc4ccccc4)C(=O)[C@@H]3CC[C@H]12	nt	-1.2%[13.5 µM]	nt	nt	nt
CCCCNC(=O)NS(=O)(=O)c1ccc(NS(=O)(=O)c2ccccc2)cc1	?	1.8%	-9.1%	-3.6	-5.1%[38.3 µM]
CC(OC(=O)CCc1nc2ccccc2c(=O)[nH]1)C(=O)c1ccc(C(C)(C)C)cc1 (configuration not stated)	?	4.9%	?	nt	4.8%
c1ccc(OCc2nnc3sc(-c4cccs4)nn23)cc1	?	3.55µM*	8.91µM*	-13.5	-1.4%[38.3 µM]
COCCCNC(=S)NCCc1ccc(F)cc1	nt	5.7%	nt	nt	-5.2%
COc1ccc(OC)c(NC(=O)C(=O)N/N=C/c2ccccc2[N+](=O)[O-])c1	2.9	-4.4%	-6.0%	-0.1	0.8%[38.3 µM]
O=C(CN1C(=O)COc2ccc(Cl)cc21)N1CCc2ccccc21	17.2	0.1%	3.1%	2.9	23.5%[38.3 µM]
Cc1cc(-c2n[nH]c(=S)n2/N=C/c2ccc(C)s2)n[nH]1	18.3	-10.0%	25.1µM*	nt	-1.0%
NC(=O)C1CCN(C(=S)NCc2ccc3c(c2)OCO3)CC1	nt	2.4%	nt	nt	7.0%
O=c1c(CCc2ccccc2)nc2cnc(Oc3cccc(Cl)c3)nc2n1C[C@H]1CCCO1	nt	?	-3.7%	nt	-4.5%
CS(=O)(=O)Nc1cccc(-c2nc(-n3ccnc3)c3ccccc3n2)c1	nt	4.4%	nt	nt	-3.7%
CCOC(=O)C1=C(O)/C(=C\c2ccc(CNC(=O)C(=O)Nc3ccccc3)o2)N=C1C	?	11.2µM*	31.6µM*	14.2	71.6%[38.3 µM]
Cc1ccc(N=Cc2cc(Cc3ccccc3Cl)cc([N+](=O)[O-])c2O)c(O)c1	nt	11.2µM*	nt	nt	-3.4%
SMILES	PNC assembly inh	ALDH1A1 block	HPGD block	IMPase inh	IMPase Li cell
COC(=O)c1c(NC(=O)C(Cl)Cl)sc2c1C(C(=O)OC)CC2 (configuration not stated)	nt	0.891µM*	nt	nt	nt
CNc1nc(-c2ccc(C(=O)N(C)C)cc2)nc2ccccc12	nt	4.5%	nt	nt	4.4%
O=C1/C(=C/c2cccnc2)SC(=S)N1CC1CCCO1 (configuration not stated)	nt	5.01µM*	nt	nt	7.3%
CC(CCC(=O)O)C1CCC2C3CC[C@@H]4CCCC[C@@]4(C)C3CC[C@@]12C (some centres not stated)	nt	-0.6%	-7.5%	nt	6.5%
CCn1c(C)cc(=S)c2ccccc21	-28.1	3.98µM*	-4.7%	?	?
O=C(c1ccc(NS(=O)(=O)c2cccs2)cc1)N1CCCCC1	?	?	11.2µM*	-9.3[0.0738 µM]	-2.6%
